In PubChem BioAssay AID489028 (Sanford-Burnham Center for Chemical Genomics, 2010):
Screen size: about 10,000 compounds; about 5,600 (56%) were called active. No stated cut-off is given here; in the data, active means inhibition above about 40%; inactive means the rest. The set was probably picked from earlier hits. The list is a sample of the results.

molecular target: Protein Mdm4 (Homo sapiens) + E3 ubiquitin-protein ligase Mdm2 (Homo sapiens) (UniProt O15151+Q00987); experiment: Mdm2-MdmX complex disruptors, retested hits, confirmation, luminescence, single concentration (AID 489028); conditions: Mdm2-MdmX binding, luminescent assay; at 8 µM; hits give high values
Sequence (O15151 whole entry, looked up): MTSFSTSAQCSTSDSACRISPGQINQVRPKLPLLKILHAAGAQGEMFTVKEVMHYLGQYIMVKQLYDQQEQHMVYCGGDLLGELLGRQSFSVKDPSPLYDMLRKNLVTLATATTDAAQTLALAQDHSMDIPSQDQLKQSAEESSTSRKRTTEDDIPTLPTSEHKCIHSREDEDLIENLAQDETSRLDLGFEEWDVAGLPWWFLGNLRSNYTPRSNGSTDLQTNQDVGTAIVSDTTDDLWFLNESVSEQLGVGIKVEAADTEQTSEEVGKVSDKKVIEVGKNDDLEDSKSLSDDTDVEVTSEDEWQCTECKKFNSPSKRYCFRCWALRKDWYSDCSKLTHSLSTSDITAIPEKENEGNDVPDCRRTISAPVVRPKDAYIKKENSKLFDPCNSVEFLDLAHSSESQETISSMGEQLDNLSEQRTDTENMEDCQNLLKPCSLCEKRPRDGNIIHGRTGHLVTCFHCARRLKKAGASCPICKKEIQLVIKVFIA
Sequence (Q00987 whole entry, looked up): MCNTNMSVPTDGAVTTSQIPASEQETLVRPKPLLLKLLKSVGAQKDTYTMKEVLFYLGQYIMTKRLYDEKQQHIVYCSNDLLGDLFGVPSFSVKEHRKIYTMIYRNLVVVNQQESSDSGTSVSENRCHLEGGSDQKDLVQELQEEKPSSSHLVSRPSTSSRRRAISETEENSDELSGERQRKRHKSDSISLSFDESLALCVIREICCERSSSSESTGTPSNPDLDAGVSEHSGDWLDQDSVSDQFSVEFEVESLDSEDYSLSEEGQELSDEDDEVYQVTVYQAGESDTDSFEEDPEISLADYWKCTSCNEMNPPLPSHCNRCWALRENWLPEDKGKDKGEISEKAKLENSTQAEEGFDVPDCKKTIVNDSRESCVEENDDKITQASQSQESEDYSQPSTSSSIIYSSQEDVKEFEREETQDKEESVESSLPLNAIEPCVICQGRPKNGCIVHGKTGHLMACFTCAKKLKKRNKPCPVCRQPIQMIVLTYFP

Structure (SMILES) | inhibition
Cc1ccc(-c2nc3ccccc3[nH]2)cc1NC(=O)c1sc2ccccc2c1Cl | 57.4% (active)
Cc1ccccc1NC(=O)CSc1nc2ccc(Nc3nc(N4CCOCC4)nc(N4CCOCC4)n3)cc2s1 | 35.7% (inactive)
CCN1CCN(CCNC(=O)c2ccc(/C=C3/Sc4ccccc4N(Cc4cccc(C)c4)C3=O)cc2)CC1 | 81.8% (active)
CC[C@]1(C(=O)OC)[C@H]2C(=O)N(Cc3ccccc3)C(=O)[C@H]2[C@H]2CN=C(SCc3ccc(C#N)cc3)N21 | 98.8% (active)
Cn1nc(-c2ccccc2)c(CSc2cccc(Cl)c2)c1Cl | 48.5% (active)
CC(=O)Oc1c(C(=O)c2nnc(C)o2)c(=O)n(Cc2ccccc2)c2ccccc12 | 55% (active)
CN1CCN(c2ccccc2NC(=O)COc2ccc(C3CCCCC3)cc2)CC1 | 20% (inactive)
CC(Nc1nc(C(F)(F)F)nc2ccccc12)c1cccs1 (centres undefined) | 50.4% (active)
O=C(CCCN1C(=O)/C(=C\c2ccco2)SC1=S)Nc1cccc2ccccc12 | 94.5% (active)
CCc1ccc(CNC(=O)C2CCN(c3nnc(C)c4c(C)n(-c5ccc(C)cc5)nc34)CC2)cc1 | 56.7% (active)
Cc1ccc2nc(-c3ccc(Br)cc3)cn2c1 | 53.3% (active)
Cc1cccc(-n2ncc(Cl)c(Cl)c2=O)c1 | 87.5% (active)
Oc1cccc(/C=N/Nc2ccc(Cl)nn2)c1O | 61.2% (active)
C[C@@H]1C[C@@H]2O[C@H]2/C=C\C=C\C(=O)Cc2c(Cl)c(O)cc(O)c2C(=O)O1 | 54.2% (active)
COc1ccc(C(C[N+](=O)[O-])n2nc(C)cc2C)cc1 (centres undefined) | 9.85% (inactive)
CCN(CC)c1ccc(/C=N/NC(=O)c2cnccn2)c(O)c1 | 79% (active)
Oc1ccc(/C=N/Nc2nc(-c3ccccc3F)nc3ccccc23)c(O)c1 | 54.6% (active)
COc1ccc(OC)c(NC(=O)c2sc3nc(C)cc(C)c3c2N)c1 | 15.5% (inactive)
Cc1ccc(N(Cc2cc(=O)[nH]c3ccccc23)C(=O)CCl)cc1 | 74.9% (active)
O=C(COc1ccccc1F)Nc1nc(-c2ccccn2)cs1 | 53.6% (active)
CCN(CCCNC(=O)CSc1cc(=O)n(C)c2cc(Cl)ccc12)Cc1ccccc1 | 19.6% (inactive)
Oc1c(Br)cccc1/C=N/Nc1c(F)c(F)c(F)c(F)c1F | 58.2% (active)
N#Cc1cccc(NC(=O)COC(=O)c2ccccc2C(=O)c2ccc(Cl)c([N+](=O)[O-])c2)c1 | 98.9% (active)

Structure (SMILES) | inhibition
C=CCn1c(C)cc(C2=NNC(=NCC)SC2)c1C | 98.1% (active)
COc1ccc(-c2nn(C)c(=O)c3ccccc23)cc1NC(=O)COc1ccccc1 | 41.5% (active)
N/C(=N\OC(=O)c1ccc2c(c1)OCO2)c1ccc(Br)cc1 | 40.2% (active)
COc1ccc(/C=C/C(=O)Nc2ccc(C34CC5CC(CC(O)(C5)C3)C4)cc2)cc1OC | 36.9% (inactive)
CCCn1nc(C(=O)Nc2ccc3nc(C)sc3c2)c2ccccc2c1=O | 24.9% (inactive)
CC(C)=CC(=O)Nc1nnc(-c2ccc(F)cc2)s1 | -17.9% (inactive)
COC(=O)CCNc1ccc2c(c1)OCCO2 | 50.1% (active)
COc1cc(OC)c(OC)cc1/C=N/Nc1ncnc2c1[nH]c1ccc(C)cc12 | 27% (inactive)
C/C(=N\NC(=O)c1ccccc1F)c1ccccn1 | 41.9% (active)
Cc1ccc(Oc2nc(-c3ccccn3)nc3ccccc23)cc1 | 3.9% (inactive)
CCOc1ccc(S(=O)(=O)Nc2cccc(C(=O)NCC3(N4CCCCC4)CCCCC3)c2)cc1 | 78.6% (active)
COc1ccc(Br)cc1C(=O)NC(=S)Nc1cc(-c2nc3ccccc3[nH]2)ccc1C | 16.8% (inactive)
O=C(Nc1ccc(Cl)cc1)Nc1nnc(/C=C/c2ccccc2)s1 | 81.4% (active)
O=C(CCl)Nc1cccc(CP(=O)(c2ccccc2)c2ccccc2)c1 | 93.8% (active)
NC(N)=Nc1nc(-c2ccccc2)c2cc(Cl)ccc2n1 | 59.5% (active)
Cc1cccc(NS(=O)(=O)c2ccc(-c3cnc(C4CC4)o3)cc2)c1 | 47% (active)
CCCC[C@@H]1CN=C(N)N1CCc1cc(C(F)(F)F)cc(C(F)(F)F)c1 | 32.2% (inactive)
CC(C)n1cnc2c(Nc3cccc(Cl)c3)nc(N(CCO)CCCO)nc21 | 60.8% (active)
Cc1cc(C(=O)CCl)c(C)n1CC1COc2ccccc2O1 (centres undefined) | 15.6% (inactive)
Cc1cccc(-c2oc3ccc(-c4ccc5c(c4)OCO5)cc3c2C#Cc2cncn2C)c1 | 30.1% (inactive)
Cc1cccc(Nc2nc3c(S(=O)(=O)c4ccccc4)nnn3c3ccccc23)c1C | 48.2% (active)
CCC1CCCCN1CCCNC(=O)c1cc2c(Cl)nc3ccccc3c2s1 (centres undefined) | 26% (inactive)
CC(C)=CCCC1(C)C=Cc2c(ccc3c2[nH]c2cc(O)c(C)cc23)O1 (centres undefined) | 20.9% (inactive)

Structure (SMILES) | inhibition
Cn1c(C(=O)NCCCN2CCN(c3cccc(Cl)c3)CC2)cc2c(=O)n(C)c3ccccc3c21 | 37.8% (inactive)
Cc1ccccc1C(CC(=O)c1cccs1)C(C#N)C#N (centres undefined) | 54.7% (active)
Cc1nc(SCC(=O)Nc2cc(C)on2)c2c(C)c(C)sc2n1 | 27.6% (inactive)
CC1=CC(C)(C)Nc2ccc(OC(=O)CN3C(=O)C4CCCCC4C3=O)cc21 (centres undefined) | 9.75% (inactive)
COc1cc(NC(=O)c2[nH]cnc2C(N)=O)cc(C(=O)Nc2cccc(C(F)(F)F)c2)c1 | 63.5% (active)
O=C1[C@H]2[C@@H](c3ccc(F)cc3)N3C(=O)N(c4ccc(C(F)(F)F)cc4)C(=O)[C@@]3(Cc3ccccc3)[C@H]2C(=O)N1C1CCCCC1 | 100% (active)
Oc1ccccc1C1=NN(c2ccccc2)C(c2ccccc2)C1 (centres undefined) | 8.55% (inactive)
Oc1ccccc1N1CCN(c2ncnc3sc(-c4ccccc4)cc23)CC1 | 58% (active)
O=C(Nc1ccc(-c2csc(Nc3cccc(C(F)(F)F)c3)n2)cc1)c1cccc(C(F)(F)F)c1 | -10.4% (inactive)
O=C(NCc1ccccc1)C1=C[C@@H](C2CCCCC2)C[C@@H](OCc2ccc(CO)cc2)O1 | 32.2% (inactive)
C=CCN(CC=C)S(=O)(=O)c1ccc(C(=O)Nc2nc3c(s2)CCc2ccccc2-3)cc1 | 24.2% (inactive)
Cc1ccc(C(=O)Nc2sc(Cc3ccc4c(c3)OCO4)c(C)c2C(N)=O)cc1 | 40% (inactive)
O=[N+]([O-])c1cc(S(=O)(=O)Nc2cccc(Cl)c2)ccc1N=Nc1c(O)[nH]c2ccccc12 | 5.3% (inactive)
CCc1nc2sc3c(Cl)ncnc3c2c2c1CCCC2 | 14.9% (inactive)
O=C(CCCCCn1c(=S)[nH]c2cc3c(cc2c1=O)OCO3)N1CCN(c2ccc(F)cc2)CC1 | 36.2% (inactive)
COc1ccc(CC(=O)N/N=C(\C)c2ccccn2)cc1 | 14.6% (inactive)
Cc1cc(C)c2[nH]c(=O)c(CN(Cc3ccccc3)C(=S)NCCCN(C)C)cc2c1 | 37% (inactive)
CN(C)CCCn1c(=O)n(Cc2ccccc2)c(=O)c2c3c(sc21)CCCCC3 | 37.5% (inactive)
OC(CNCC1CCCO1)Cn1c2ccc(Br)cc2c2cc(Br)ccc21 (centres undefined) | 38% (inactive)
COc1ccccc1N1CCN(C(=O)c2cc(=O)c3cc(C)cc(C)c3o2)CC1 | 66.8% (active)
CCSc1nsc(NC(=O)Nc2cccc(C(C)=O)c2)n1 | 40.8% (active)
O=C(NCCN1CCOCC1)c1ccc(/C=C2\Sc3ccccc3N(Cc3ccc(F)cc3)C2=O)cc1 | 11.8% (inactive)
Cc1c(/C=N\NC(=O)c2cc3ccccc3o2)c2ccccc2n1C | 54.4% (active)

Structure (SMILES) | inhibition
CCOc1cc(C(=O)N2CCc3cc(OC)c(OC)cc3C2)ccc1OC(F)F | 56.4% (active)
CC(NC(=O)c1ccc(N2CCNCC2)c([N+](=O)[O-])c1)C12CC3CC(CC(C3)C1)C2 (centres undefined) | 73% (active)
Cc1ccc(Nc2cc(=O)n(C3CCCCC3)c(=O)[nH]2)cc1C | 19.4% (inactive)
CC(C)(C)Nc1nc(-c2ccccn2)nc2ccccc12 | 85.5% (active)
O=C(CCCN1C(=O)/C(=C\c2ccccc2)SC1=S)Nc1ccccc1O | 69.7% (active)
COc1cccc(/C=N/Nc2cc(C)nc(-c3ccccc3O)n2)c1O | 93.8% (active)
COc1ccc(C(=O)O/N=C(\N)Cc2ccc(Cl)cc2Cl)cc1OC | 97.6% (active)
COCCCNc1nc2c(-c3cccc(C)c3)nnn2c2ccc(Cl)cc12 | 67% (active)
O=c1oc2ccccc2cc1-c1cn(-c2ccccc2)c(=S)[nH]1 | 96.2% (active)
CC(=O)N1CCc2c(sc(NC(=O)CCS(=O)(=O)c3ccccc3)c2C#N)C1 | 45.3% (active)
N#Cc1ccc(C(=O)Nc2cccc3cccnc23)c(F)c1 | 1.3% (inactive)
COc1cc2c(cc1OC)C(C)N(S(=O)(=O)c1cnc(Cl)c(Cl)c1)CC2 (centres undefined) | 58.1% (active)
Nc1nonc1-c1nc2ccccc2n1Cc1ccc(F)cc1 | 63.5% (active)
O=C(CCCN1C(=O)/C(=C/c2ccco2)SC1=S)Nc1ccccc1 | 70.8% (active)
Cc1cc(=O)oc2cc(OCC3CC(c4ccccc4Cl)=NO3)ccc12 (centres undefined) | 47.2% (active)
CN(NC(=O)c1ccccc1F)c1nc(C(F)(F)F)nc2ccccc12 | 57% (active)
c1ccc2c(c1)C(=NC1CCCCC1)NC2=NC1CCCCC1 | 53.5% (active)
COc1cc(/C=N/NC(=O)Nc2ccccc2)ccc1OCCOc1ccccc1C | 72.8% (active)
CCN(CC)CCC(c1cc(OC)c(OC)c(OC)c1)c1c(OC)cc(OC)c2c(-c3ccccc3)cc(=O)oc12 (centres undefined) | 27.6% (inactive)
c1ccc2c(c1)CSc1sccc1C2=C1CCNCC1 | 72.3% (active)
